The structures appear in SMILES notation. Records with an inconclusive call do not appear. Calls of active or inactive are those of the source. The calls were made as follows: active = hit-call score of the fitted dose curve at least 0.9, where 1 is the maximum; inconclusive = response in the unintended direction; inactive = score below 0.9.

A word on the AC50: it is the concentration giving half of the maximal activity seen.

Read-out in this assay: sulfotransferase (SULT2A), SULT2A1 (gene 6822)
In words: CLD_SULT2A_6hr: CellzDirect (CLD) Gene Expression Assay for sulfotransferase (SULT2A) at 6 hours (AID 2283669).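 Also: hits raise transcript level above the DMSO vehicle baseline.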 As to the method:
CLD_6hr is a cell-based, multiplexed-readout assay that uses hepatocyte, a human liver primary cell, with measurements taken at 6 hours after chemical dosing in a 96-well plate.CLD_SULT2A_6hr is one of 16 assay component(s) measured or calculated from the CLD_6hr assay. It is designed to make measurements of mRNA induction, a form of inducible reporter, as detected with chemiluminescence signals by Quantitative Nuclease Protection Assay (qNPA) technology.Data from the assay component CLD_SULT2A_6hr was analyzed at the endpoint, CLD_SULT2A_6hr, in the positive analysis fitting direction relative to DMSO as the negative control and baseline of activity. Using a type of inducible reporter, gain-of-signal activity can be used to understand changes in the reporter gene as they relate to the gene SULT2A1. Furthermore, this assay endpoint can be referred to as a primary readout. To generalize the intended target to other relatable targets, this assay endpoint is annotated to the transferase intended target family, where subfamily is sulfotransferase.
Human hepatocyte cultures were treated daily for two consecutive days with fresh dosing solutions containing appropriate concentrations of the 320 ToxCast chemicals (chemical identities were blinded to CellzDirect and other ToxCast collaborators), vehicle control (0.2% DMSO), and positive control inducers as summarized in Table 1. Due to the large number of treatment groups and chemicals examined, the ToxCast chemicals were divided into two groups (spanning two independent cultures of hepatocytes from separate donor preparations (Hu778: ToxCast plates 1 and 2; Hu776: ToxCast plates 3 and 4). Each preparation of human hepatocyte cultures was treated with respective vehicle control, medium only control, set of six positive controls/reference chemicals for the five hepatic receptor pathways, and a subset of eight of the ToxCast chemicals (indoxacarb, pyrithiobac-sodium, norflurazon, cyhalofop-butyl, methomyl, thiram, acetochlor, and propiconazole). These replicate data, coupled with internal replicates designed within the blinded ToxCast chemical library, provided additional data to evaluate interindividual differences between hepatocyte preparations and their potential impact on chemical profiles.Cell morphology and integrity were evaluated using phase-contrast microscopy as an indicator of hepatocyte cell health (Tyson & Green, 1987). Cultures for each treatment group (i.e., media, vehicle [0.2% DMSO], positive control inducers [multiple concentrations], and the ToxCast chemicals [multiple concentrations]) were observed and cell morphology was assessed relative to vehicle control cultures at each harvest time point (0, 6, 24, or 48 h). […] Images were evaluated at the conclusion of the study to assess changes in cell integrity and account for the effects of chemical exposure on uncharacteristic changes in concentration-dependent gene expression profiles. The results from these determinations of apparent cytotoxicity were annotated (yes/no) alongside the corresponding qNPA data for reference.At the conclusion of each treatment period, hepatocyte cultures (96-well) were washed with 1 volume of HBSS, lysed by addition of 25 ul ArrayPlate lysis buffer (HTG, Tucson, AZ), and 70 ul/well of Denaturation Oil, denatured by incubation at 95C for 10 min, and frozen at approximately -70C until analysis by nuclease protection assay (qNPA) (Roberts et al., 2007). For qNPA analysis, cell lysates were thawed at 50C for approximately 30 min, qNPA probes were added, and samples were incubated at 95C for 10 min to begin the detection process by denaturing the target RNA, dissociating the duplexes and secondary structure hybridization. At the conclusion of the hybridization period, S1 nuclease reagent was added to each sample to digest all nonprotected nucleotides at 50C for 60-90 min. […]
Regarding `CCN(CC)C(=O)SCc1ccc(Cl)cc1`, the call was inactive.
`O=S1OCC2C(CO1)C1(Cl)C(Cl)=C(Cl)C2(Cl)C1(Cl)Cl` (configuration not stated): the result was inactive.
Turning to `N#Cc1c(Cl)c(Cl)c(Cl)c(C#N)c1Cl`, the AC50 is 33.5 µM (active).
Turning to `CCC(C)(NC(=O)c1cc(Cl)c(C)c(Cl)c1)C(=O)CCl` (configuration not stated), the compound was called inactive.
With `Clc1ccccc1-c1nnc(-c2ccccc2Cl)nn1`, the compound was called inactive.
Still for that read-out and setting: to `CC1(C)C(C=C(Cl)Cl)C1C(=O)OC(C#N)c1ccc(F)c(Oc2ccccc2)c1` (configuration not stated) belongs “inactive”.
Same read-out and setting: with `CC[C@H](C)[C@H]1O[C@]2(C=C[C@@H]1C)C[C@@H]1C[C@@H](C/C=C(\C)[C@@H](O[C@H]3C[C@H](OC)[C@@H](O[C@H]4C[C@H](OC)[C@@H](O)[C@H](C)O4)[C@H](C)O3)[C@@H](C)/C=C/C=C3\CO[C@@H]4[C@H](O)C(C)=C[C@@H](C(=O)O1)[C@]34O)O2` (tested in a mixture with another compound) the entry was “inactive”.
Regarding `CN1CSC(=S)N(C)C1`, the outcome was inactive.
Turning to `COP(=S)(OC)Oc1ccc([N+](=O)[O-])cc1`, the result was inactive.
With `CNC(=O)/C=C(\C)OP(=O)(OC)OC`, the call was inactive.
The same measure, in the same setting: with `O=C(NC(=O)c1c(F)cccc1F)Nc1ccc(OC(F)(F)C(F)OC(F)(F)F)c(Cl)c1` (configuration not stated) the entry was “inactive”; with `COC(=O)c1ccccc1CS(=O)(=O)NC(=O)Nc1nc(OC)cc(OC)n1`, “inactive”; with `CNC(=O)Oc1cccc(N=CN(C)C)c1`, “inactive”.
Consider `O=[N+]([O-])/N=C1\NCCN1Cc1ccc(Cl)nc1`, for which the compound was called inactive.
For the compound `O=S(=O)(O)C(F)(F)C(F)(F)C(F)(F)C(F)(F)C(F)(F)C(F)(F)C(F)(F)C(F)(F)F`, the compound was classed as inactive.
As for `N#CN`, the outcome was inactive.
Same read-out and setting: with `Cc1[nH]c(=O)n(C(C)(C)C)c(=O)c1Cl` the entry was “inactive”; with `O=C(Nc1ccccc1)Nc1cnns1`, “inactive”.
Still for that read-out and setting: with `CC1(c2ccc(Oc3ccccc3)cc2)OC(=O)N(Nc2ccccc2)C1=O` (configuration not stated) the entry was “inactive”.
With `C[C@H]1[C@H](c2ccc(Cl)cc2)SC(=O)N1C(=O)NC1CCCCC1`, the result was inactive.
`CCC(C)Nc1c([N+](=O)[O-])cc(C(C)(C)C)cc1[N+](=O)[O-]` (configuration not stated): the compound was classed as inactive.
Take `CC(C)(C)C(O)C(Oc1ccc(Cl)cc1)n1cncn1` (configuration not stated): the compound was called inactive.
`CCOC1Oc2ccc(OS(C)(=O)=O)cc2C1(C)C` (configuration not stated): the result was inactive.
For `COc1cc(OC)nc(NC(=O)NS(=O)(=O)c2cc(NC=O)ccc2C(=O)N(C)C)n1`, the compound was classed as inactive.
In the case of `CNC(=O)Oc1ccccc1OC(C)C`, the call was inactive.
`O=C(O)CCCOc1ccc(Cl)cc1Cl`: the outcome was inactive.
For the compound `CCOCN(C(=O)CCl)c1c(C)cccc1CC`, the compound was called inactive.
As for `CCc1ccc(C(=O)NN(C(=O)c2cc(C)cc(C)c2)C(C)(C)C)cc1`, the compound was called inactive.
Still for that read-out and setting: with `Cc1cc(C)nc(NC(=O)NS(=O)(=O)c2ccccc2C(=O)OC2COC2)n1` the entry was “inactive”; with `CCOc1nc(NC)nc(NC(=O)NS(=O)(=O)c2ccccc2C(=O)OC)n1`, “inactive”.
As to `CCCN(CCC)c1c([N+](=O)[O-])cc(C(F)(F)F)cc1[N+](=O)[O-]`, the result was inactive.
`CCCN(CCOc1c(Cl)cc(Cl)cc1Cl)C(=O)n1ccnc1`: the compound was called inactive.
The same measure, in the same setting: with `COC(=O)c1ccccc1S(=O)(=O)NC(=O)N(C)c1nc(C)nc(OC)n1` the entry was “inactive”; with `CC(C)(C)C(O)/C(=C\c1ccc(Cl)cc1Cl)n1cncn1` (configuration not stated), “inactive”; with `CC(C)N(C(=O)COc1nnc(C(F)(F)F)s1)c1ccc(F)cc1`, “inactive”.
Take `COP(=S)(OC)Oc1ccc(SC)c(C)c1`: the call was inactive.
On to `ClC1C(Cl)C(Cl)C(Cl)C(Cl)C1Cl` (configuration not stated), for which the compound was called inactive.
